# Test results published in the supplement of paper PMC6992640.
# ± gives the standard deviation of the averaged measurements.
# Legend:
# HCI01 = cells of a triple-negative basal-like breast cancer xenograft; experiment: cell viability of combination (% of vehicle); higher = less cytotoxic; conditions: 1 µM; 72 h; partner dose: 10 nM
# Protocol: (§1)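 PDX cells were treated for 72 h with each drug at 1 µM plus carfilzomib (10 nM; 100 nM for WHIM2). Luciferase viability is expressed as percent of vehicle.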
# UCD52 [1] = cells of a triple-negative basal-like breast cancer xenograft; experiment: as above; conditions: 1 µM; 72 h; partner dose: 10 nM
# Protocol: as §1
# HCI16 = cells of a triple-negative basal-like breast cancer xenograft; experiment: cell viability (% of vehicle); higher = less cytotoxic; conditions: 10 µM; 72 h
# HCI11 = cells of an ER-positive luminal breast cancer xenograft; experiment: as above; conditions: 10 µM; 72 h
# UCD52 [2] = experiment: as above; conditions: 10 µM; 72 h
# HCI03 = cells of an ER-positive luminal breast cancer xenograft; experiment: as above; conditions: 10 µM; 72 h
# HCI13 = cells of an ER-positive luminal breast cancer xenograft; experiment: as above; conditions: 10 µM; 72 h
# WHIM2 = cells of a triple-negative basal-like breast cancer xenograft; experiment: as above; conditions: 10 µM; 72 h
# HCI09 = cells of a triple-negative luminal androgen receptor type breast cancer xenograft; experiment: as above; conditions: 10 µM; 72 h
# WHIM30 = cells of a triple-negative basal-like breast cancer xenograft; experiment: as above; conditions: 10 µM; 72 h
structure (smiles),measurement,setting,value
CC1(C)Cc2c(-c3ccccc3)c(-c3ccc(Cl)cc3)c(CC(=O)O)n2C1 [Licofelone] + CC(C)C[C@H](NC(=O)[C@H](CCc1ccccc1)NC(=O)CN1CCOCC1)C(=O)N[C@@H](Cc1ccccc1)C(=O)N[C@@H](CC(C)C)C(=O)[C@@]1(C)CO1 [Carfilzomib],cell viability of combination,HCI01,83.7
same,cell viability of combination,UCD52 [1],64.7
Cc1nc(-c2ccc(OCC(C)C)c(C#N)c2)sc1C(=O)O [Febuxostat],cell viability,HCI16,191
c1cn2cc(-c3ccc4cn[nH]c4c3)nc(Nc3ccc(N4CCOCC4)cc3)c2n1,cell viability,HCI11,125
same,cell viability,HCI16,86.2
C=CC(=O)Nc1cc(Nc2nccc(-c3cn(C)c4ccccc34)n2)c(OC)cc1N(C)CCN(C)C + CC(C)C[C@H](NC(=O)[C@H](CCc1ccccc1)NC(=O)CN1CCOCC1)C(=O)N[C@@H](Cc1ccccc1)C(=O)N[C@@H](CC(C)C)C(=O)[C@@]1(C)CO1 [Carfilzomib],cell viability of combination,HCI01,59.8
same,cell viability of combination,UCD52 [1],53.7
CCCCc1oc2ccccc2c1C(=O)c1cc(I)c(OCCN(CC)CC)c(I)c1.Cl [Amiodarone HCl] + CC(C)C[C@H](NC(=O)[C@H](CCc1ccccc1)NC(=O)CN1CCOCC1)C(=O)N[C@@H](Cc1ccccc1)C(=O)N[C@@H](CC(C)C)C(=O)[C@@]1(C)CO1 [Carfilzomib],cell viability of combination,HCI01,90.8
same,cell viability of combination,UCD52 [1],63.7
COc1ccc(C=CC(=O)Nc2ccccc2C(=O)O)cc1OC [Tranilast],cell viability,HCI11,87.9
same,cell viability,HCI16,108
same,cell viability,UCD52 [2],116 ± 8.9
C[C@H]1O[C@@H](O[C@H]2[C@@H](O)C[C@H](O[C@H]3[C@@H](O)C[C@H](O[C@H]4CC[C@@]5(C)[C@H](CC[C@@H]6[C@@H]5C[C@@H](O)[C@]5(C)[C@@H](C7=CC(=O)OC7)CC[C@]65O)C4)O[C@@H]3C)O[C@@H]2C)C[C@H](O)[C@@H]1O [Digoxin] + CC(C)C[C@H](NC(=O)[C@H](CCc1ccccc1)NC(=O)CN1CCOCC1)C(=O)N[C@@H](Cc1ccccc1)C(=O)N[C@@H](CC(C)C)C(=O)[C@@]1(C)CO1 [Carfilzomib],cell viability of combination,HCI01,40.7
same,cell viability of combination,UCD52 [1],16.9
Nc1nc2ccc(OC(F)(F)F)cc2s1 [Riluzole],cell viability,HCI03,158
same,cell viability,HCI11,162
same,cell viability,HCI13,161 ± 27
same,cell viability,HCI16,139
same,cell viability,UCD52 [2],175 ± 15
same,cell viability,WHIM2,145 ± 7.3
C#Cc1cccc(Nc2ncnc3cc(OCCOC)c(OCCOC)cc23)c1.Cl [Erlotinib Hydrochloride] + CC(C)C[C@H](NC(=O)[C@H](CCc1ccccc1)NC(=O)CN1CCOCC1)C(=O)N[C@@H](Cc1ccccc1)C(=O)N[C@@H](CC(C)C)C(=O)[C@@]1(C)CO1 [Carfilzomib],cell viability of combination,HCI01,62.6
same,cell viability of combination,UCD52 [1],57.4
CCCCc1nc2cc(C=CC(=O)NO)ccc2n1CCN(CC)CC [Pracinostat (SB939)],cell viability,HCI09,56.2 ± 49
same,cell viability,HCI11,6.31
same,cell viability,HCI13,88.1 ± 21
same,cell viability,WHIM2,64.9 ± 4.9
CNCCC(Oc1cccc2ccccc12)c1cccs1.Cl (stereo not drawn) [Duloxetine HCl] + CC(C)C[C@H](NC(=O)[C@H](CCc1ccccc1)NC(=O)CN1CCOCC1)C(=O)N[C@@H](Cc1ccccc1)C(=O)N[C@@H](CC(C)C)C(=O)[C@@]1(C)CO1 [Carfilzomib],cell viability of combination,HCI01,81.6
same,cell viability of combination,UCD52 [1],62.4
CC(=Cc1ccccc1)C=C1SC(=S)N(CC(=O)O)C1=O [Epalrestat],cell viability,HCI03,112
same,cell viability,HCI11,96.4
same,cell viability,HCI13,170 ± 10
same,cell viability,HCI16,102
same,cell viability,UCD52 [2],102 ± 11
same,cell viability,WHIM30,134 ± 29
Nc1ccc2cc3ccc([NH3+])cc3nc2c1.Nc1ccc2cc3ccc([NH3+])cc3nc2c1.O=S(=O)([O-])[O-] [Proflavine Hemisulfate] + CC(C)C[C@H](NC(=O)[C@H](CCc1ccccc1)NC(=O)CN1CCOCC1)C(=O)N[C@@H](Cc1ccccc1)C(=O)N[C@@H](CC(C)C)C(=O)[C@@]1(C)CO1 [Carfilzomib],cell viability of combination,HCI01,78
same,cell viability of combination,UCD52 [1],94
CNC(=O)c1cc(Oc2ccc(NC(=O)Nc3ccc(Cl)c(C(F)(F)F)c3)c(F)c2)ccn1.Cl [Regorafenib hydrochloride] + CC(C)C[C@H](NC(=O)[C@H](CCc1ccccc1)NC(=O)CN1CCOCC1)C(=O)N[C@@H](Cc1ccccc1)C(=O)N[C@@H](CC(C)C)C(=O)[C@@]1(C)CO1 [Carfilzomib],cell viability of combination,HCI01,77.7
same,cell viability of combination,UCD52 [1],52.7
COc1ccc(C[C@H](N)C(=O)N[C@@H]2[C@H](O)[C@H](n3cnc4c(N(C)C)ncnc43)O[C@@H]2CO)cc1.Cl.Cl [Puromycin dihydrochloride] + CC(C)C[C@H](NC(=O)[C@H](CCc1ccccc1)NC(=O)CN1CCOCC1)C(=O)N[C@@H](Cc1ccccc1)C(=O)N[C@@H](CC(C)C)C(=O)[C@@]1(C)CO1 [Carfilzomib],cell viability of combination,HCI01,76.4
same,cell viability of combination,UCD52 [1],13.8
CC(NCCCc1cccc(C(F)(F)F)c1)c1cccc2ccccc12 (stereo not drawn) [Cinacalcet] + CC(C)C[C@H](NC(=O)[C@H](CCc1ccccc1)NC(=O)CN1CCOCC1)C(=O)N[C@@H](Cc1ccccc1)C(=O)N[C@@H](CC(C)C)C(=O)[C@@]1(C)CO1 [Carfilzomib],cell viability of combination,HCI01,82.4
same,cell viability of combination,UCD52 [1],56.1
Cc1ccc(NC(=O)c2ccc(CN3CCN(C)CC3)cc2)cc1Nc1nc(-c2cccnc2)cs1 [Masitinib (AB1010)] + CC(C)C[C@H](NC(=O)[C@H](CCc1ccccc1)NC(=O)CN1CCOCC1)C(=O)N[C@@H](Cc1ccccc1)C(=O)N[C@@H](CC(C)C)C(=O)[C@@]1(C)CO1 [Carfilzomib],cell viability of combination,HCI01,86.3
same,cell viability of combination,UCD52 [1],69.6
Cc1cc(Nc2ncc(Cl)c(Nc3ccccc3S(=O)(=O)C(C)C)n2)c(OC(C)C)cc1C1CCNCC1 + CC(C)C[C@H](NC(=O)[C@H](CCc1ccccc1)NC(=O)CN1CCOCC1)C(=O)N[C@@H](Cc1ccccc1)C(=O)N[C@@H](CC(C)C)C(=O)[C@@]1(C)CO1 [Carfilzomib],cell viability of combination,HCI01,81.5
same,cell viability of combination,UCD52 [1],31.4
CCC(=C(c1ccccc1)c1ccc(OCCN(C)C)cc1)c1ccccc1.O=C(O)CC(O)(CC(=O)O)C(=O)O [Tamoxifen Citrate] + CC(C)C[C@H](NC(=O)[C@H](CCc1ccccc1)NC(=O)CN1CCOCC1)C(=O)N[C@@H](Cc1ccccc1)C(=O)N[C@@H](CC(C)C)C(=O)[C@@]1(C)CO1 [Carfilzomib],cell viability of combination,HCI01,90.4
same,cell viability of combination,UCD52 [1],71.2
CC(C)(C)c1ccc(C(=O)CCCN2CCC(OC(c3ccccc3)c3ccccc3)CC2)cc1 [Ebastine] + CC(C)C[C@H](NC(=O)[C@H](CCc1ccccc1)NC(=O)CN1CCOCC1)C(=O)N[C@@H](Cc1ccccc1)C(=O)N[C@@H](CC(C)C)C(=O)[C@@]1(C)CO1 [Carfilzomib],cell viability of combination,HCI01,74
same,cell viability of combination,UCD52 [1],59.8
Cc1cccc(CN2CCN(C(c3ccccc3)c3ccc(Cl)cc3)CC2)c1.Cl.Cl (stereo not drawn) [Meclizine 2HCl] + CC(C)C[C@H](NC(=O)[C@H](CCc1ccccc1)NC(=O)CN1CCOCC1)C(=O)N[C@@H](Cc1ccccc1)C(=O)N[C@@H](CC(C)C)C(=O)[C@@]1(C)CO1 [Carfilzomib],cell viability of combination,HCI01,105
same,cell viability of combination,UCD52 [1],57.2
Cl.Cl.Fc1ccc(C(c2ccc(F)cc2)N2CCN(CC=Cc3ccccc3)CC2)cc1 [Flunarizine 2HCl] + CC(C)C[C@H](NC(=O)[C@H](CCc1ccccc1)NC(=O)CN1CCOCC1)C(=O)N[C@@H](Cc1ccccc1)C(=O)N[C@@H](CC(C)C)C(=O)[C@@]1(C)CO1 [Carfilzomib],cell viability of combination,HCI01,103
same,cell viability of combination,UCD52 [1],61.1
O=C(C=Cn1cnc(-c2cc(C(F)(F)F)cc(C(F)(F)F)c2)n1)NNc1cnccn1 + CC(C)C[C@H](NC(=O)[C@H](CCc1ccccc1)NC(=O)CN1CCOCC1)C(=O)N[C@@H](Cc1ccccc1)C(=O)N[C@@H](CC(C)C)C(=O)[C@@]1(C)CO1 [Carfilzomib],cell viability of combination,HCI01,57.3
same,cell viability of combination,UCD52 [1],40.1
COc1cc2nccc(Oc3ccc(NC(=O)Nc4cc(C)on4)c(Cl)c3)c2cc1OC [Tivozanib (AV-951)] + CC(C)C[C@H](NC(=O)[C@H](CCc1ccccc1)NC(=O)CN1CCOCC1)C(=O)N[C@@H](Cc1ccccc1)C(=O)N[C@@H](CC(C)C)C(=O)[C@@]1(C)CO1 [Carfilzomib],cell viability of combination,HCI01,97.5
same,cell viability of combination,UCD52 [1],48.9
